Hits are enriched below; roughly 4.5% of the tested compounds scored in any of these assays.
dFosB act-1: activators of delta FosB homodimer, primary screen, biochemical, fluorescence polarization, TAMRA-CDK5 oligo, single point; activation, % at 25 µM; purified delta FosB; percent of positive-control signal above neutral wells; AID 493131, 2011; actives 0.99% (n = 340,000);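 active = mean activation above about 17%, with every replicate also reaching it, limit read from the data, passing the limit was not always enough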
Target sequence (P13346 whole entry, looked up): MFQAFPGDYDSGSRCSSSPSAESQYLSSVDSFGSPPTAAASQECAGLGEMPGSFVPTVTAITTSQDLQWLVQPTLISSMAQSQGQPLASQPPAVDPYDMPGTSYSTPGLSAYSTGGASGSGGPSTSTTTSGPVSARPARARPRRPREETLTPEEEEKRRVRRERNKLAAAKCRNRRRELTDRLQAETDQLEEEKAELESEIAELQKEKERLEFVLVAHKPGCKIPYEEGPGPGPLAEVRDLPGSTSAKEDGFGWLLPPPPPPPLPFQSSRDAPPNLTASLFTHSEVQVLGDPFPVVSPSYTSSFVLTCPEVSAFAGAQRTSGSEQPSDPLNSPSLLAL
Rpn11 block: Rpn11 (PSMD14) deubiquitinase inhibitors, primary screen, biochemical, fluorescence polarization, uHTS | AID 588493, 2011 | inhibition, % at 20 µM | 26S proteasome non-ATPase regulatory subunit 14 (Homo sapiens), O00487 | human 26S proteasome, Ub4-pepOG fluorescence polarization; 20S core pre-blocked with epoxomicin | actives 0.59% (n = 360,000);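 active = inhibition at 20 µM, scaled to each plate's controls, above about 33%, limit read from the data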
NR3A LBD binder: binders of NR3A ligand-binding domain, primary screen, biophysical, differential scanning fluorimetry, uHTS. Glutamate receptor ionotropic, NMDA 3A (GRIN3A) ligand-binding domain. NR3A LBD differential scanning fluorimetry, Tm shift; 0% = protein alone, 100% = glycine-bound protein. Tm shift relative to glycine control, % at 25 µM. actives 2.5% (n = 340,000). AID 1259313, 2017;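 active = melting temperature shift of at least 10% of the positive control shift, at one fixed dose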
EBNA-1 inh: EBNA-1 DNA-binding inhibitors, primary screen, biochemical, fluorescence polarization. inhibition, % at 14.8 µM. AID 1950, 2009. actives 0.34% (n = 300,000); in the data active = inhibition above about 28%
ZTA DNA inh: blocks Epstein-Barr virus ZTA, an EBNA-1 counter-screen | P03206 | ZTA-DNA binding, fluorescence polarization | inhibition, % at 11 µM | actives 0.15% (n = 320,000) | AID 2234; in the data active = inhibition above about 33%
Target sequence (P03206 whole entry, looked up): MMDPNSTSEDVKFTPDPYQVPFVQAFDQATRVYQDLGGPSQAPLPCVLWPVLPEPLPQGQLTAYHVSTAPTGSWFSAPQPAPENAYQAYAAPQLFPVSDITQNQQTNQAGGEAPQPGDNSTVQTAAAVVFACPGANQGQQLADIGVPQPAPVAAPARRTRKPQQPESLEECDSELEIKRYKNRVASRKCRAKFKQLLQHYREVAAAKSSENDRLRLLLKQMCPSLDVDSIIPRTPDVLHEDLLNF
TPT1 inh: Candida albicans TPT1 enzyme inhibitors, primary screen, biochemical, fluorescence polarization | recombinant caTPT1, FP RNA substrate dephosphorylation | inhibition, % at 5 µM | actives 0.81% (n = 300,000) | AID 1962, 2009;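 active = inhibition above the mean of all tested compounds plus 3 SD, set per screening campaign, cut at about 24% in these data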;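 note: plate controls were DMSO alone for no effect and ferristatin control at 100 nM for full effect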
dFosB act-2: activators of mouse delta FosB DNA binding, confirmation, biochemical, fluorescence polarization, TAMRA-CDK5 oligo, cherry-picked samples | shares compounds with dFosB act-1 | purified delta FosB; normalised: neutral wells 0, positive control 100 | activation, % at 24.9 µM | 2,400 tested, under 10 active;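 active = highest replicate activation at or above 34% and every replicate reaching that threshold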;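 note: higher polarization means more probe DNA bound by delta FosB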
An asterisk follows results filed as active; . = no result shown.

SMILES	dFosB act-1	Rpn11 block	NR3A LBD binder	EBNA-1 inh	ZTA DNA inh	TPT1 inh	dFosB act-2
CCOCCCNS(=O)(=O)c1ccc(NC(=O)Cc2c(F)cccc2Cl)cc1	-10	3	-4	0	-3	-1	.
COCOCCn1cc(CN2CCS(=O)(=O)N(Cc3ccc(-c4cccc(CO)c4)cc3)C(CC(C)C)C2=O)nn1 (stereo unspecified)	.	1	.	.	.	.	.
Cc1ccccc1Cn1c(=O)n(CCC(=O)NCc2ccc3c(c2)OCO3)c(=O)c2ccccc21	60*	1	-1	16	-2	1	-1
COc1cccc(NC(=O)CN(C)C(=O)c2cccc(S(=O)(=O)Nc3ccccc3OC)c2)c1	-10	-6	0	.	-4	.	.
O=C(CSc1nc2ccccc2c(=O)n1-c1ccc(F)cc1F)NC1CC1	.	-1	.	.	.	.	.
Cc1c(Cl)cccc1NC(=O)CCNC(=O)N1CC(=O)Nc2ccccc21	23*	-7	-1	-14	11	3	6
COc1ccc(-c2nc3cc(NC(=O)Cc4ccc(OC)c(OC)c4)ccc3o2)cc1	56*	2	-9	4	1	0	4
O=C(CN1C(=O)COc2ccc(Cl)cc21)Nc1nccs1	20*	-6	-1	.	-4	.	3
CC1=C(C(=O)N(C(C)C)C(C)C)CC(CC(=O)NCc2ccco2)C(=O)N1CCCN1CCCC1=O (stereo unspecified)	.	0	.	.	.	.	.
CCOC(=O)N1CCC(N2C(=O)c3ccc(C(=O)Nc4ccc(OC)cc4)cc3C2=O)CC1	30*	2	3	2	8	-3	-3
CSc1nc2ccc(S(=O)(=O)N3CCOCC3)cc2s1	0	3	0	11	-4	0	.
Cc1c2cnn(CC(=O)NC3CCCC3)c(=O)c2c(C)n1Cc1ccccc1	-5	-2	-2	-5	-9	-2	.
COc1cc2c(cc1NC(=O)CSc1nc3ccc(C)cc3[nH]1)oc1ccccc12	.	.	.	-9	-9	-2	.
O=C(/C=C/c1ccc([N+](=O)[O-])cc1)Oc1ccc(/C=N/NC(=O)c2ccncc2)cc1	26*	5	-1	6	-11	-4	6
COC(=O)c1sc(NC(=O)c2c(C)noc2C)nc1C	-1	-3	-26	-2	-4	-1	.
Cc1ccc(S(=O)(=O)Nc2ccccc2)cc1[N+](=O)[O-]	-11	-2	-1	.	.	.	.
O=c1cc(NCc2ccc3c(c2)OCO3)[nH]c(=O)n1-c1ccc(Cl)cc1	20*	3	0	3	8	0	2
CC(=O)N1c2ccc(S(=O)(=O)N3CCCCC3)cc2CC1C(=O)NCc1ccc(N(C)C)cc1 (stereo unspecified)	-2	-4	1	-6	-10	-2	.
COc1ccc(-c2nn(-c3ccccc3)cc2CNC[C@H]2O[C@@H](n3cnc4c(N)ncnc43)[C@H](O)[C@@H]2O)cc1	6	0	1	.	.	.	.
CCn1cc(C(=O)NP(=O)(Nc2ccc(C)cc2)Nc2ccc(C)cc2)c2ccccc21	36*	5	4	7	11	-1	-4
COc1cc(C(=O)Nc2ccc(Oc3ncnc4sc(-c5ccccc5)cc34)cc2)cc(OC)c1OC	68*	-2	1	-2	-7	-3	6
Cc1nc(NC(=S)NC(=O)c2cncc(Br)c2)ccc1Br	21*	-8	-7	1	6	-4	1
COc1ccc(Cc2nc3c4c(ncn3n2)Oc2c(ccc3ccccc23)C4c2ccc(OC)c(OC)c2)cc1 (stereo unspecified)	32*	-5	1	-13	-2	1	4
CC(=O)NCCc1nc2cc(NC(=O)COc3cccc(C)c3)ccc2n1C	-2	-3	-1	5	1	2	.
COc1cc(-c2cnc3c(NC=O)cc(-c4ccccc4Cl)cn23)cc(OC)c1OC	.	-1	.	.	.	.	.
SMILES	dFosB act-1	Rpn11 block	NR3A LBD binder	EBNA-1 inh	ZTA DNA inh	TPT1 inh	dFosB act-2
CCCC(=O)Oc1ccc(C2NC(=O)c3ccccc3O2)cc1OC (stereo unspecified)	-5	-2	1	-4	-22	-4	.
O=C(NNC(=O)c1c(O)c2ccccc2[nH]c1=O)c1ccccc1Br	52*	3	-2	-4	-4	-5	0
COc1ccc(Cl)cc1N1C(=O)CC(Sc2ccccc2N)C1=O (stereo unspecified)	38*	2	0	25	14	0	-5
CN(c1ccccc1)S(=O)(=O)c1nnc(NC(=O)COc2ccccc2F)s1	33*	-6	-4	2	-8	0	8
CC(C(=O)Nc1ccc(F)cc1Cl)N1CCN(S(=O)(=O)c2cccs2)CC1 (stereo unspecified)	1	-2	1	.	0	.	.
O=C(Nc1ccc(NC(=O)c2ccco2)c(Cl)c1)c1ccccc1	16	-3	-1	-3	-16	1	.
COCCNC(=O)c1[nH]c(C(F)(F)F)nc1-c1ccccc1	.	3	.	.	.	.	.
CC(=O)Nc1ccc(Nc2cc(C)nc3c(-c4ccc(Cl)cc4)c(C)nn23)cc1	-5	5	-5	-7	27	-4	.
COc1cc2c(cc1[N+](=O)[O-])-c1ccc([N+](=O)[O-])cc1C2=NO	.	3	.	.	.	.	.
NC(=O)c1nc(-c2cccs2)nc2c1[nH]c(=O)n2-c1ccc(F)cc1	123*	12	0	-3	12	-4	1
O=C(Nc1cccc2ccccc12)c1ccc(F)cc1	-3	-6	2	-7	-7	-4	.
NNC(=O)c1oc2nc(-c3ccccc3)cc(-c3ccccc3)c2c1N	-8	9	-1	-17	-7	-1	.
CCc1ccc(NC(=O)c2c(C(=O)Nc3ccccc3)sc3nc(C)cc(=O)n23)cc1	35*	-5	-1	2	-4	1	-1
O=C(/C=C/c1ccc2c(c1)OCO2)NCCSCc1ccc(Cl)cc1Cl	-6	1	-6	.	.	.	.

Assay outcomes from PubChem.
